# Screening data as filed in PubChem.
# BRCA1 expr up – qHTS Assay to Identify Small Molecule Activators of BRCA1 Expression | MCF7-BRCA1-FFLuc reporter, luminescence, 48 h; response scale: scaled: vehicle 0%, 10 µM genistein 100% | Potency, µM (doses to about 46.1 µM), for the others: top-dose activation, usual class: activators | 1.1% of 380,000 active; note: nearly all actives have a fitted effect of over 80% in size
#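 Cells: MCF7-BRCA1-FFLuc, 2000/well. Exposure: 48 h, 37 °C, 5% CO2. Read: luminescence, 15 min post-substrate. Controls: genistein 10 microM (maximal activation), DMSO (neutral).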
# EPAC1 ag – qHTS for Agonist of cAMP-regulated guanine nucleotide exchange factor 3 (EPAC1): primary screen | Rap guanine nucleotide exchange factor 3 (Homo sapiens), O95398 | EPAC1 agonist qHTS, biochemical assay; response scale: 100% = response to 6.5 mM cAMP | Potency, µM (series often up to 154 µM), for inactives: at the highest dose activation, most hits filed as activators | 0.073% of 360,000 active | AID 720707, 2013; note: nearly all actives have a fitted effect of over 60% in size
# Target sequence (O95398 whole entry, looked up): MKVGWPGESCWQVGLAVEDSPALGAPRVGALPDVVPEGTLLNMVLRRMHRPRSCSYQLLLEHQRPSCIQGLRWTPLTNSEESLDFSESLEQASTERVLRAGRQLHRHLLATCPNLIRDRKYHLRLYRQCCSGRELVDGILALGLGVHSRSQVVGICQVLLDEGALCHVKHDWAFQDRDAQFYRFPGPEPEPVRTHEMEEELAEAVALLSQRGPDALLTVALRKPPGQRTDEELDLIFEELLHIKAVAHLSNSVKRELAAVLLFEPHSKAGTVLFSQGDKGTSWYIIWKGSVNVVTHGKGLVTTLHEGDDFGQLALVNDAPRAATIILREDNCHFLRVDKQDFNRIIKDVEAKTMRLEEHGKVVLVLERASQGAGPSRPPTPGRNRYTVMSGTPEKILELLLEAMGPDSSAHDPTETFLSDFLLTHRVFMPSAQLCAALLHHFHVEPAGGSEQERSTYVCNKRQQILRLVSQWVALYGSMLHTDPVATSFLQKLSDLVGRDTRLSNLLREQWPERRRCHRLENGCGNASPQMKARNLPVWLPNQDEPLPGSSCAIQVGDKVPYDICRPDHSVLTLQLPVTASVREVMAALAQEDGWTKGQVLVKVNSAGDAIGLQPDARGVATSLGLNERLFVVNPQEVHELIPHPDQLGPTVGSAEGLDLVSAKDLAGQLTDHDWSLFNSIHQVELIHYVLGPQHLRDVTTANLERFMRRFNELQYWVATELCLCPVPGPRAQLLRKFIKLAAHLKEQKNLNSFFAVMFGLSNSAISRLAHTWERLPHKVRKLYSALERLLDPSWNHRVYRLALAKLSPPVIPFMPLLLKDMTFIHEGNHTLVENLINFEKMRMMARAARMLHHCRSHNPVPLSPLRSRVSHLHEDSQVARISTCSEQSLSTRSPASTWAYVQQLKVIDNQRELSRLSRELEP
#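 Fluorescent GDP-exchange assay: 100 nM EPAC1 with 250 nM Rap1B preloaded with BODIPY-GDP and 50 uM GDP; compounds tested as concentration series, 5 min at room temperature, then read every 5 min for 30 min (ex 480/em 540 nm); normalized to 6.5 mM cAMP.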
# EPAC2 antagonist – qHTS for Antagonist of cAMP-regulated guanine nucleotide exchange factor 2 (EPAC2): primary screen; Rap guanine nucleotide exchange factor 4 (Homo sapiens), Q8WZA2; EPAC2 GEF exchange of Rap1B-BODIPY-GDP, fluorescence; Potency, µM (series often up to 114 µM), without a hit: at the highest dose activity, negative = inhibition, actives largely listed as inhibitors; 0.18% of 360,000 active; note: % is set by controls: 0 for no effect and ±100 for the full control effect; nearly all actives have a fitted effect of over 45% in size
# EPAC2 ag – qHTS for Agonist of cAMP-regulated guanine nucleotide exchange factor 4 (EPAC2): primary screen; Rap guanine nucleotide exchange factor 4 (Homo sapiens), Q8WZA2; EPAC2 activation, biochemical qHTS; response scale: 100% = 6.5 mM cAMP response; Potency, µM (titrated, usually from 154 µM), without a hit: top-dose activation, hits mostly activators; 0.079% of 360,000 active; AID 720711, 2013; note: nearly all actives have a fitted effect of over 50% in size
#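 Each well held 100 nM EPAC2, 250 nM RAP1B-BODIPY-GDP and 50 uM GDP. Fluorescence, read at 5-min intervals to 30 min, was referenced to a 6.5 mM cAMP positive control.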
# USP1 inh – Inhibitors of USP1/UAF1: Primary Screen | 0.23% of 390,000 active | Potency, µM (doses to about 57.1 µM), inactives show top-dose activity change, negative = inhibition, hits mostly inhibitors | recombinant USP1/UAF1, Ub-Rhodamine cleavage fluorescence | AID 743255, 2014; note: % is set by controls: 0 for no effect and ±100 for the full control effect; nearly all actives have a fitted effect of over 60% in size
#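 Step one: compound is pinned into 1nM USP1/UAF1 in HEPES pH 7.8 buffer with TCEP. Step two: 15 min room-temperature incubation. Step three: Ub-Rho (150nM final) starts cleavage, tracked by fluorescence over six one-minute reads.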
# EPAC1 antagonist – qHTS for Antagonist of cAMP-regulated guanine nucleotide exchange factor 3 (EPAC1): primary screen | Rap guanine nucleotide exchange factor 3 (Homo sapiens), O95398 | EPAC1 GEF assay, Rap1b-BODIPY-GDP exchange fluorescence | Potency, µM (doses to about 115 µM), for inactives: at the top dose activity change, negative = inhibition, actives largely listed as inhibitors | 0.14% of 360,000 active | AID 720709, 2013;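 note: plate controls were vehicle for no effect and positive control for full effect; nearly all actives have a fitted effect of over 50% in size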
# * hit, by the source's call; ? = inconclusive; nt = no result given; [ ] = another dose, or the depositor's remark. The list is not random: actives were taken first. Their share in the collection is about 1.4%. Calls come from the whole dose curve; as a rule, active = well fitted curve in the direction sought with a large enough effect; inconclusive = small, poorly fitted or top-dose-only effect, or another doubt; inactive = no such curve, though single readings can be large; an effect the other way counts as inactive or inconclusive. Potency is the fitted concentration of half-maximal effect.
SMILES,BRCA1 expr up,EPAC1 ag,EPAC2 antagonist,EPAC2 ag,USP1 inh,EPAC1 antagonist
CCOc1ccccc1C(=O)Nc1ccc(-n2nncc2-c2ccccc2)cc1,nt,nt,nt,nt,-11%,nt
Cc1ccccc1NC(=O)CSc1nc2ccccc2o1,13µM*,-3%,9%,-2%,-8%,2%
COc1ccccc1C1=NC(c2ccc(C)cc2)N=C1C (stereo not given),10µM*,13%,?,18%,-19%,-9%
O=C1c2cc(Br)ccc2N(Cc2ccc(Br)cc2)S(=O)(=O)C1c1cc(Cl)c(Cl)cc1[N+](=O)[O-] (stereo not given),-18%,-10%,20µM*,-11%,?,56µM*
O=C(Nc1ccc2nc3n(c(=O)c2c1)CCCC3)c1cccc(F)c1,10µM*,-3%,5%,2%,-21%,8%
COc1cccc2c1C(=O)/C(=C\c1ccc(N(C)C)cc1)C2,-18%,nt,nt,nt,nt,nt
Cc1cccc(-c2nc(C#N)c(NC3CCCCC3)o2)c1,3.2µM*,16%,6%,-13%,?,-21%
Cc1oc2c(c1C(=O)c1ccc(Cl)cc1)C(=O)C(=O)c1ccccc1-2,-55%,-6%,-8%,7%,?,-6%
COC(=O)CCC(=O)OC1(C)C(=O)C2=CN(c3ccc(OC)cc3)C(c3ccc(OC)cc3)=CC2=C(Br)C1=O (stereo not given),-7%,8%,-12%,3%,?,5%
Cc1cccc(Cn2c(=O)oc3ccc(C)cc32)c1,-2%,-4%,79µM*,-3%,-21%,-3%
COc1ccc(OC)c(-n2c(N)c(C(=O)NCC3CCCO3)c3nc4ccccc4nc32)c1 (stereo not given),-52%,8%,-6%,3%,-15%,-13%
CCC1CCCCN1S(=O)(=O)c1ccc(NC(=O)c2nc(SC)ncc2Cl)cc1 (stereo not given),nt,nt,nt,nt,-23%,nt
O=C(COc1ncnc2ccccc12)c1ccc2c(c1)OCCO2,?,6%,11%,4%,-7%,-13%
O=C1C(Nc2ccccc2)=C(N2CCCCC2)C(=O)c2ccccc21,-35%,7%,10%,12%,25µM*,17%
COc1ccc(C(=O)Nc2nc(-c3ccc([N+](=O)[O-])cc3)c(-c3ccc(OC)cc3)s2)cc1,-21%,112µM*,136%,100µM*,?,457%
COC(=O)c1sccc1NC(=O)COc1ccccc1Cl,5%,-3%,-2%,-1%,-16%,-15%
CC(=O)NC1Sc2ccccc2N=C1c1ccccc1 (stereo not given),10µM*,9%,-4%,2%,-13%,7%
C=CCNC(=O)Nc1ccc2oc(C)nc2c1,2%,4%,-2%,4%,0%,2%
CCN(/C=N/c1sc2c(c1C#N)CCCCC2)CC,6.3µM*,18%,-8%,15%,-14%,-7%
O=C(O)CCN1C(=O)/C(=C/c2ccc(-c3nc4ccccc4s3)o2)SC1=S,79%,-6%,2%,3%,7.1µM*,-24%
O=C([C@H]1O[C@@H](n2ccc(=O)[nH]c2=O)[C@H](O)[C@@H]1O)N1CCN(c2ccc(Cl)cn2)CC1,14%,4%,15%,11%,nt,3%
O=C(c1cc(COc2ccc(F)cc2F)on1)N1CC2C[C@@H]3CC1C[C@H](C2)C3,91%,-12%,3%,19%,-24%,-15%
Cc1ccc(-c2cc(C(=O)N3CCCc4ccccc43)no2)cc1,3.2µM*,4%,-5%,10%,-19%,3%
COc1ccc(/C=C/c2ccncc2)cc1,10µM*,1%,-3%,9%,-11%,-2%
COc1ccc(COC(=O)C2CCN(C(=O)c3ccc(Cl)cc3)CC2)cc1F,30%,6%,-1%,17%,-25%,-11%
SMILES,BRCA1 expr up,EPAC1 ag,EPAC2 antagonist,EPAC2 ag,USP1 inh,EPAC1 antagonist
O=C(Cc1ccccc1)Nc1ccc2c(c1)OC1(CCCC1)O2,4µM*,1%,-4%,7%,-12%,-5%
COc1ccc(CNC(=O)Cc2c(C(=O)O)c(C)cn2C)cc1,nt,nt,nt,nt,-3%,nt
COc1ccc(N=Nc2ccc(CO)cc2)cc1,?,4%,11%,13%,-16%,-13%
N#Cc1cc2c(=O)n3ccccc3nc2n(-c2nnc(SCc3ccccc3Cl)s2)c1=O,nt,nt,nt,nt,18%,nt
CCCCN(CCCNC(=O)CN1N=C(c2ccc(C)cc2)CCC1=O)c1ccccc1,nt,nt,nt,nt,-35%,nt
CCN1CCN(C(=O)c2ccc3c(c2)N(Cc2cc(C)ccc2C)C(=O)c2ccccc2S3(=O)=O)CC1,nt,nt,nt,nt,-5%,nt
O=C1CS(=O)(=O)N(Cc2cccc(F)c2)c2ccc(Br)cc21,-2%,-9%,-21%,7%,?,?
COc1cc(OC)c(OC)cc1/C=C/c1nc2ccccc2o1,11%,nt,nt,nt,nt,nt
Fc1ccc(Cc2nnc(-c3cccs3)o2)cc1,10µM*,-10%,4%,9%,-14%,-15%
O=C(O)COc1ccc(/C=N/NC(=O)c2ccc(-c3csc(Nc4ccc(Cl)cc4)n3)cc2)cc1,58%,12%,?,-5%,?,7.9µM*
Cc1cc(/C=C2/C(=N)N3C(=NC2=O)SN=C3S(C)(=O)=O)c(C)n1-c1ccc(F)cc1,7.9µM*,-11%,-13%[57.1 µM],-3%,-13%,-22%
Cc1ccc(C)c(OCCn2nnc3ccccc32)c1,99%,2%,?,-3%,-11%,-12%
CCSc1nnc(NC(=O)c2ccc3c(c2)OCO3)s1,?,3%,-3%,12%,-3%,-3%
CNc1ccc(/C=C2\C=Cc3ccccc32)cc1Cl,21%,nt,nt,nt,nt,nt
CC(=O)c1ccc2oc3ccccc3c(=O)c2c1,7.9µM*,-1%,-3%,5%,-25%,-20%
O=c1c(-c2ccc(F)cc2)coc2cc(O)ccc12,11µM*,3%,9%,4%,?,13%
COc1ccc(CNc2nc3ccccc3n2C)c(O)c1,1.6µM*,-4%,-6%,13%,-23%,0%
O=C(COC(=O)c1c(F)cccc1Cl)NC1CCCCC1,11µM*,5%,1%,11%,-13%,-12%
O=C1c2ccccc2S(=O)(=O)N1CC1CC(c2ccccc2Cl)=NO1 (stereo not given),5µM*,10%,-10%,0%,-10%,-23%
CC1CCN(C(=O)CCC(=O)Nc2nnc(C(F)(F)F)s2)CC1,-11%,-6%,-9%,-8%,-17%,-10%
